# Some of the results follow. Activity calls are given as the source filed them.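 The calls were made as follows: active = mean inhibition over triplicate wells above a set limit taken from the primary lipase screen (cut at about 34% in these data); inactive = the rest.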
# Target: Diacylglycerol lipase-beta (Homo sapiens) (UniProt Q8NCG7)
# Assay: DAGLB lipase inhibitors, retest, confirmation, biochemical, fluorescence, HEK293T membranes (AID 504445);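 also: 0% = DAGLB with DMSO and 100% = wells lacking DAGLB enzyme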
# Details: HEK293T DAGLB membrane lysate, EnzChek fluorogenic substrate; at 5.17 µM; hits give high values
# Sequence of Diacylglycerol lipase-beta (Homo sapiens) (Q8NCG7 whole entry, looked up): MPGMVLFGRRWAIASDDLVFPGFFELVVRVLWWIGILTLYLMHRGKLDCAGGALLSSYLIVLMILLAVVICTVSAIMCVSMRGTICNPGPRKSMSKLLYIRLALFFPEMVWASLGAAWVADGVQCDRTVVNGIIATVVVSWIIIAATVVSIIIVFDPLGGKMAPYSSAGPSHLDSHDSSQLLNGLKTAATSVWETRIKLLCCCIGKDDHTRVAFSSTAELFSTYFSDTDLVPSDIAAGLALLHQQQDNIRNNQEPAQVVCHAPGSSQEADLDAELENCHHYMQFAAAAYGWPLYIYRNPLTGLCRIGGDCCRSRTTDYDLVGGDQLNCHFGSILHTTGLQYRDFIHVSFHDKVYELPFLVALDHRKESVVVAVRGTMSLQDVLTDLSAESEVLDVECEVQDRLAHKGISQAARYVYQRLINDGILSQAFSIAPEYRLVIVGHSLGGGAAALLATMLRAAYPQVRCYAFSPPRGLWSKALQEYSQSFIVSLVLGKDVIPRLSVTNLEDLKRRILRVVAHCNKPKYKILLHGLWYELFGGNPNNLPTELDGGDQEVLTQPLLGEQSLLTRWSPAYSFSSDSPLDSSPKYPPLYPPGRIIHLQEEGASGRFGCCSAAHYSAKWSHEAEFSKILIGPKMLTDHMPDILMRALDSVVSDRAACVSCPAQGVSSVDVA
row,SMILES,inhibition
1,Cc1ccc(/C=N/NC(=O)C(NC(=O)c2ccccc2)c2n[nH]c(=O)c3ccccc23)cc1 (configuration not stated),27.9% (inactive)
2,Cc1ccc(S(=O)(=O)/N=C2\C=C(NS(=O)(=O)c3ccc(C)cc3)C(=O)c3ccccc32)cc1,18.2% (inactive)
3,Cc1oc2cc([N+](=O)[O-])c(O)c([N+](=O)[O-])c2c1C(=O)c1ccc(Br)cc1,49.9% (active)
4,O=C(Oc1cccc(N2C(=O)C3C4c5ccccc5C(c5ccccc54)C3C2=O)c1)c1ccco1 (configuration not stated),31.9% (inactive)
5,COc1cccc(/C=N/Nc2ccc(S(=O)(=O)Nc3ccccc3C(=O)O)cc2[N+](=O)[O-])c1O,49.7% (active)
6,COc1ccc(Br)cc1/C=N/Nc1ccc(S(=O)(=O)Nc2ccccc2C(=O)O)cc1[N+](=O)[O-],27.4% (inactive)
7,O=C(NNc1c2ccccc2nc2ccccc12)c1cc2ccccc2cc1O,63.4% (active)
